This excerpt belongs to a sample that is enriched for hits.
AMA1-RON2 inh: disrupts binding of P. falciparum AMA1 to RON2. AID 720542. Potency, µM (highest dose often 58.2 µM), without a hit: at the top dose activity change, negative = inhibition, most hits filed as inhibitors. AlphaScreen AMA1-biotinylated RON2 peptide binding. 360,000 tested, 0.2% active; active = well fitted inhibition curve with a large enough effect; inconclusive = small, poorly fitted or top-dose-only effect; inactive = no such curve, though single readings can be large or run the other way;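 also: potency is read from the fitted curve at half-maximal effect; 0% = vehicle wells and -100% = peptide control; nearly all actives have a fitted effect of over 45% in size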
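AMA1 (3D7) with his tag at 25 nM final met compounds first, then biotinylated RON2 peptide at 25 nM; detection used donor plus acceptor beads, 10 µg/mL apiece, read by AlphaScreen after 30 min at room temperature.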
MARV entry inh: inhibitors of Marburg virus binding or cell entry; Marburg virus pseudotyped entry inhibition, cell reporter; Potency, µM (series often up to 37.8 µM), for inactives: at the top dose activity change, negative = inhibition, hits mostly inhibitors; 300,000 tested, 1.8% active; calls by dose curve; tested in HEK293 cells; also: potency is read from the fitted curve at half-maximal effect; % is scaled to controls: 0 for no effect and ±100 for the full control effect
LASV entry inh: blocks Lassa virus binding to or entry into cells | Lassa virus pseudotype entry inhibition, cell reporter | Potency, µM (doses to about 37.9 µM), without a hit: at the highest dose activity change, negative = inhibition, most hits filed as inhibitors | 300,000 tested, 1.2% active; calls by dose curve; tested in HEK293 cells; also: potency is read from the fitted curve at half-maximal effect; % is scaled to controls: 0 for no effect and ±100 for the full control effect; nearly all actives have a fitted effect of over 50% in size
Cycloheximide cs: affects cycloheximide protein synthesis inhibition readout, counter-screen; cell reporter, cycloheximide protein synthesis inhibition counterscreen; max response, %; 300,000 tested, 12% active; AID 2314; in the data active = max response mostly above about 13%, no sharp cut-off; inactive = mostly below about 14%; also: read at 38.3 µM for the half of the compounds with a filed dose; 0% is about no effect
Shiga toxin inh: inhibitors of Shiga toxin in Vero cells; Vero cells, Shiga toxin protein synthesis inhibition reporter; 290,000 tested, 9.2% active; inhibition, % at 38.7 µM; AID 2315; in the data active = inhibition mostly above about 28%, no sharp cut-off; inactive = mostly below about 43%; also: 0% is about no effect
* marks the source's active call; other numbers are inactive results; ? = inconclusive; · = no result shown; [ ] = remark or other dose.

SMILES | AMA1-RON2 inh | MARV entry inh | LASV entry inh | Cycloheximide cs | Shiga toxin inh
CCCCCCc1nc(C(N)=O)c2[nH]c(=O)n(-c3ccccc3F)c2n1 | 27% | · | · | 8 | -3
Cc1sc(NC(=O)c2ccco2)c(CN2CCN(Cc3ccccc3)CC2)c1C | -11% | 13µM* | ? | 7 | 4
COc1ccc(OCCSc2n[nH]c(N)n2)cc1 | -3% | 0%[46.1 µM] | 10% | 31* | 49
COc1cccc(Nc2nc(-c3cccc(N4C(=O)c5ccccc5C4=O)c3)cs2)c1 | -22% | ? | ? | 33* | 30
O=C(O)C1C2CCC(C2)C1C(=O)Nc1nc2ccccc2s1 (stereo not given) | 9% | 23% | -3% | 8 | 14
COc1ccc(C(=O)Nc2ccccc2C(=O)N2CCCCCC2)cc1 | -1% | -8% | 2% | -2 | 24
COc1cc(/C=C2\CCC(C)C3=C(c4cc(OC)c(OC)c(OC)c4)C(C#N)=C(N)OC32)cc(OC)c1OC (stereo not given) | 2% | ? | 11µM* | · | ·
CS(=O)(=O)N(CC(=O)NCc1ccco1)c1ccc(OCc2ccccc2)cc1 | -9% | -2% | ? | 16 | 32
O=C(CC(=O)Nc1ccc(Cl)cc1Cl)Nc1ccc(Cl)cc1Cl | -8% | ? | -7%[46.1 µM] | -3 | 4
N#Cc1ccc(-n2c(-c3ccccc3)nnc2-c2ccccc2)cc1C#N | 8% | ? | 5% | 30* | 37
CN=c1scc(-c2ccccc2F)n1/N=C(\C)c1cccnc1 | ? | ? | ? | 48* | 149*
CCOc1ccc(N2C(=O)CC(Sc3nnnn3-c3ccccc3)C2=O)cc1 (stereo not given) | -4% | ? | -5% | 18* | 21
CCCC(=O)Nc1cccc(-c2nc3ccccc3o2)c1 | 13% | 6%[46.1 µM] | -12% | 26* | 33
Brc1ccc(Oc2ccc(Br)cc2Br)c(Br)c1 | 36% | -3% | · | · | ·
CCc1ccc(OCC(=O)NNC(=O)Cc2cccs2)cc1 | 73% | 4% | ? | -2 | -11
C(=N\Nc1cc(N2CCCCC2)ncn1)/c1ccco1 | 23% | · | · | 28* | 38*
COC(=O)c1c(-c2cc(C)ccc2C)csc1NC(=O)C1CC=CCC1C(=O)O (stereo not given) | 10% | 0%[46.1 µM] | 4% | -4 | 40
O=C(Nc1ccc(Cl)cn1)c1ccc2c(Cl)c3c(nc2c1)CCC3 | 2% | · | · | 35* | 64*
C=CCn1c(NCc2ccccc2O)nc2ccccc21 | -7% | 3% | 26% | 22* | ·
COc1cc(OC)c(OC)cc1/C=C1/Cc2ccccc2C1=O | 0% | · | · | -5 | -6
CCOc1ccc(N(CC(=O)NC(C(C)C)C(C)C)S(=O)(=O)c2ccc(OC)c(OC)c2)cc1 | 4% | · | · | -3 | 16
N#C/C(=C\c1ccccc1)C(=O)Nc1cccnc1 | -4% | · | · | -1 | -16
Cc1c(Cl)ccc2sc(N3CCN(C(=O)C(C)C)CC3)nc12 | · | · | 0%[46.1 µM] | · | ·
COc1cc(NC(=O)C2CCCCC2)c(OC)cc1NC(=O)c1ccco1 | -4% | 0%[46.1 µM] | ? | -6 | -5
COCCN1C(=O)NC(c2cccc(C(F)(F)F)c2)C(C(C)=O)=C1C (stereo not given) | · | 11%[14.2 µM] | · | · | ·
SMILES | AMA1-RON2 inh | MARV entry inh | LASV entry inh | Cycloheximide cs | Shiga toxin inh
CCN1C(=NCc2ccc3c(c2)OCO3)NC(c2ccccc2)C(C(=O)OC)=C1C (stereo not given) | · | -18%[14.2 µM] | · | · | ·
CCOc1ccc2nc(NC(=O)CSc3ccccc3)sc2c1 | -17% | -28% | ? | 18* | 69
c1ccc(CSc2ncccn2)cc1 | -1% | ? | -3% | 19* | 6
Cc1nc2ccc(S(=O)(=O)NC(CC(C)C)C(=O)NCc3ccc(Cl)cc3)cc2s1 (stereo not given) | · | ? | -10%[46.1 µM] | · | ·
CCCC1(C)Nc2ccccc2-c2nc3ccccc3n21 (stereo not given) | 12% | -4% | 24% | 53* | 81*
OC(c1ccc(Cl)cc1)C(O)c1nc2ccccc2[nH]1 (stereo not given) | 4% | 12% | 5% | 2 | -10
Cc1ccc(C)c(NC(=S)N2CCN(c3ccccn3)CC2)c1 | -5% | · | · | 0 | -8
CCOC(=O)c1c(-c2ccccc2)oc2ccc(NS(=O)(=O)c3cc(C)c(C)cc3C)cc12 | · | ? | -1%[46.1 µM] | · | ·
CC(SC1=NCCS1)C(=O)Nc1nnc(-c2ccc(F)cc2)s1 (stereo not given) | 0% | · | · | 6 | 34
CC(=O)NCCc1nc2cc(NC(=O)c3ccc(F)cc3)ccc2n1C | -4% | ? | -12% | 54* | 44*
Cc1cccc(N2CCN(C(c3ccccc3)c3nnc(-c4ccccc4Cl)o3)CC2)c1C (stereo not given) | · | 7%[46.1 µM] | ? | · | ·
OC(COc1ccc(OCc2ccccc2)cc1)CN1CCOCC1 (stereo not given) | -29% | 5% | -18% | 20* | 36
O=C(CSc1n[nH]c(=O)n1Cc1ccco1)N1CCOCC1 | 16% | 3%[46.1 µM] | 15% | 16* | -6
COc1ccc(NC(=O)Nc2cccc(C)n2)c(OC)c1 | 7% | 26%[46.1 µM] | 24%[46.1 µM] | 33* | 39*
O=C(/C=C/Nc1ccccc1O)c1ccco1 | 73% | -13% | -1% | 38* | 63*
COc1ccc(C2(C)NC(=O)N(CC(=O)Nc3ccc(-c4nc5ccc(C)cc5s4)cc3)C2=O)cc1 (stereo not given) | 0% | ? | ? | 64* | 112*
N#CCc1ccc(C(=O)c2ccccc2F)s1 | -5% | 4%[46.1 µM] | 10% | 17* | 64
COc1ccccc1C(=O)Nc1ccc2c(c1)nc(CCNC(C)=O)n2C | -7% | 19% | 21% | 17* | 26
O=C(N/N=C/c1c(O)n(CCc2ccc(F)cc2)c(=O)[nH]c1=O)c1ccccc1 | 95% | · | · | 14* | 53*
Cc1nc2c(c(C)c1CCC(=O)NCc1ccccc1)c(=O)n(C)c(=O)n2C | · | 3%[46.1 µM] | ? | · | ·
Cc1ccc(NC(=O)Nc2nc3ccc(S(C)(=O)=O)cc3s2)cc1 | 0% | 3% | -1% | · | ·
CC(C)CC(NC(N)=O)C(=O)Nc1ccc2c(c1)OCO2 (stereo not given) | 32% | · | · | 30* | 49
Cc1ccc(CNC(=O)CCCn2c(=O)c3ccccc3n(CC(=O)Nc3ccc(C)c(C)c3)c2=O)cc1 | · | 0%[46.1 µM] | 26%[46.1 µM] | · | ·
O=C(NCC1CCCO1)c1ccc(Cl)c(NS(=O)(=O)c2ccc(F)cc2)c1 (stereo not given) | -3% | · | · | · | ·
COc1ccc(NC(=O)COC(=O)C2COc3ccccc3O2)cc1OC (stereo not given) | 3% | · | · | · | ·
SMILES | AMA1-RON2 inh | MARV entry inh | LASV entry inh | Cycloheximide cs | Shiga toxin inh
COc1ccc(-n2cnc3cc(NS(=O)(=O)c4ccccc4)ccc32)cc1 | 7% | ? | ? | 21* | 37*
Nc1cccc(-c2nc3ccc(C(=O)c4ccccc4)cc3[nH]2)c1 | -7% | · | · | 33* | 61*
CCOC(=O)N1CCC(NC(=O)c2ccc3c(c2)N(Cc2ccc(F)cc2)C(=O)c2ccccc2S3(=O)=O)CC1 | · | ? | 8%[46.1 µM] | · | ·
Cc1cccc(-n2ncc3c(Nc4ccc(C)c(Cl)c4)ncnc32)c1 | · | · | 1%[46.1 µM] | · | ·
COc1ccc(CCNC(=O)CCS(=O)(=O)c2cc(Br)cc3c2N(C(C)=O)CC3)cc1OC | · | -13%[46.1 µM] | 2%[46.1 µM] | · | ·
COC(=O)c1ccc(-c2nc(-c3ccc(Br)o3)no2)cc1 | -10% | · | · | 21* | 30
CC(=O)c1ccc(OCC(=O)c2ccc(-c3ccccc3)cc2)cc1 | 4%[11.6 µM] | 19% | ? | -3 | -9
CN(CCO)c1cc(N2CCCCC2)c2nonc2c1[N+](=O)[O-] | 1.8µM* | -13%[46.1 µM] | -8%[46.1 µM] | -3 | -6
